A short description of assay [1]: inhibitors of TNFa-induced NFkB p65 translocation, primary screen, imaging, HUVEC, MLSMR starter and 10KST1 sets (AID 438;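 active = inhibition above 20% together with a positive visual image hit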;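 also: compound added about 3h40 before a 20 min TNFalpha stimulation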;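 as to inhibition: signal is the nuclear over cytoplasmic p65 intensity ratio per well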). The conditions noted are these: HUVEC TNFa-induced p65 nuclear translocation; cell count: measured here: nuclei count (cytotoxicity indicator), at 2.08 µM; inhibition: at 2 µM, stronger effect = higher value, 0% TNFa-plus-vehicle, 100% no-TNFa wells.
Assay [2] can be described thus: inhibitors of mutant huntingtin aggregation, primary screen, imaging, exon1htt(103Q)mCFP cells, high-content imaging (AID 483;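 active = visual image review flags a hit and inhibition of aggregation exceeds 20%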;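 also: compound exposure lasted 3 days before fixation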;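 as to nuclei count: percent of the per-plate median nuclei count of sample wells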). As to conditions: exon1htt(103Q)mCFP cell line, aggregate imaging, at 2 µM; inhibition of aggregation: stronger effect = higher value; nuclei count: measured here: cell count, toxicity.
A short description of assay [3]: inhibitors of E-selectin induction by TNFa, primary screen, imaging, HUVEC, immunofluorescence, MLSMR starter and 10KST1 sets (AID 487;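 active = visually confirmed hit in the image check and inhibition above 20%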;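 as to inhibition: signal is fraction of cell area covered by stained E-selectin grains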;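 as to nuclei count: 100% = median nuclei count of all wells on the same plate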). The conditions noted are these: HUVEC TNFalpha-induced E-selectin immunofluorescence imaging, at 2 µM; inhibition: stronger effect = higher value; nuclei count: measured here: cell number, toxicity.
Assay [4] deals with Voltage-gated potassium channel subunit beta-2 (Rattus norvegicus) (UniProt P62483). In words: KvBeta enzyme negative modulators, primary screen, biochemical, NADPH fluorescence (AID 622;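 active = fluorescence slope higher than the sample average by over 3 SD, cut at about -0.22 in these data, passing the limit was not always enough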;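 also: slope of raw intensity against log time taken from 70 to 1610 s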). The conditions noted are these: recombinant KvBeta, 4-cyanobenzaldehyde reduction, at 10 µM, stronger effect = higher value.
Sequence of Voltage-gated potassium channel subunit beta-2 (Rattus norvegicus) (P62483 whole entry, looked up): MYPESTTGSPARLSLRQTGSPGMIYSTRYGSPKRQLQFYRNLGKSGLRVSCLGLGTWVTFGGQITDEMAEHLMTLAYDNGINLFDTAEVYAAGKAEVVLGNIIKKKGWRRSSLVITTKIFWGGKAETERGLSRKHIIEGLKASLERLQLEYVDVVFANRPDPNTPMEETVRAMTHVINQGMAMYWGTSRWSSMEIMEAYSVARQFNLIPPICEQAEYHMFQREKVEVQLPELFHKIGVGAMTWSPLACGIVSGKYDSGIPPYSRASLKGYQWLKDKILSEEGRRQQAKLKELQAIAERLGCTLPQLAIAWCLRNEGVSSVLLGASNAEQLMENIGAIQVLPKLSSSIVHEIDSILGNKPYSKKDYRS
Assay [5] shares this target. Briefly: KvBeta positive modulators, primary screen, biochemical, NADPH fluorescence (AID 623;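 active = NADPH fluorescence slope more negative than the mean of all samples by about 3 SD, 99.7% confidence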;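 also: fluorescence intensity change per second fitted from 20 to 320 s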). The conditions noted are these: Recombinant KvBeta, NADPH fluorescence decrease slope, 10 min; at 10 µM; stronger effect = lower value.
Assay [6] addresses Alpha-2C adrenergic receptor (Homo sapiens) (UniProt P18825). In words: modulators of alpha2C/GIRK thallium flux, primary screen, cell-based, HEK293 alpha2C/GIRK1/2 (AID 624;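 active = fluorescence slope after compound addition differing from the mean of all screened samples at 99.7% confidence, in either direction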;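 also: slope of fluorescence ratio to pre-addition baseline per second over 15 to 24 s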). The conditions noted are these: thallium flux BTC fluorescence, at 10 µM, actives lie on both sides.
Assay [7] in a line: inhibitors of Sendai virus-induced IRF3 signaling, primary screen, TLR/RLR signaling modifier project, cell-based, Sendai virus stimulus, luciferase, 10K MLSCN set (AID 602276).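 Also: firefly luciferase from ISG56 promoter only with Renilla not read in this screen; 0% = Sendai virus plus DMSO and 100% = medium plus DMSO without virus.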 The conditions noted are these: HEK293 RL24 IRF3 luciferase reporter, at 10 µM, stronger effect = higher value. A general note: In a reporter assay the amount or activity of a reporter protein is the signal.
Assay [8] in a line: inhibitors of poly I:C-induced TLR3 signaling, primary screen, cell-based, poly I:C stimulus, luciferase, 10K MLSCN set (AID 602277;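 active = inhibition of the reporter signal at or above 50%; inactive = inhibition below 50%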). The conditions noted are these: HEK293-TLR3 RL24 IRF3 luciferase reporter, at 10 µM, stronger effect = higher value.

Active and inactive are the calls of the source.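 The calls were made as follows, unless noted: active = inhibition at or above 50% at 10 µM; inactive = inhibition below 50%.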

By inhibition is commonly meant the change of the read-out against control, counted positive when it falls.

Sequence of Alpha-2C adrenergic receptor (Homo sapiens) (P18825 whole entry, looked up): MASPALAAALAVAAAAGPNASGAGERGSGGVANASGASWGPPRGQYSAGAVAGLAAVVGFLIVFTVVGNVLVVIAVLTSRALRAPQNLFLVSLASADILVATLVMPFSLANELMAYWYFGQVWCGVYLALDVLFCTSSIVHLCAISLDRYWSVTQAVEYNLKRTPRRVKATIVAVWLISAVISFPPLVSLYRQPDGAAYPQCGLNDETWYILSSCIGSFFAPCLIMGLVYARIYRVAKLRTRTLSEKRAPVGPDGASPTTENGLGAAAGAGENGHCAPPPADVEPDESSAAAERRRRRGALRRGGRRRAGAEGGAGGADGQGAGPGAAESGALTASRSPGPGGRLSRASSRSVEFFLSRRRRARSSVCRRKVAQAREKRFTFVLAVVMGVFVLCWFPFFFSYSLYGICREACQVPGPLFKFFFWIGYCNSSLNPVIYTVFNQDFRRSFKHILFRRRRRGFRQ

With `CCC(=O)Nc1c(C#N)c2nc3ccccc3nc2n1-c1ccccc1C`, the cell count in assay [1] stood at 311. Moreover, the inhibition in assay [1] is -1.9% (inactive); in assay [3] it was -20.8% (inactive); in assay [7], 12.6% (inactive); in assay [8], 21.8% (inactive). In addition, the inhibition of aggregation in assay [2] was 11.4% (inactive). The nuclei count in assay [2] came to 83.9%; in assay [3] it was 95.9%. For the same molecule, the fluorescence slope in assay [4] is -0.0512 (inactive). For the same molecule, the NADPH fluorescence slope in assay [5] was 7.8e-06 (inactive). Also, the slope in assay [6] is 0.00349 (inactive).

Regarding `COC1CCCCC1Nc1cccc(SC)c1` (centres undefined), in assay [1], the cell count came out at 411. Moreover, the inhibition is 0.6% (inactive) in assay [1], -65.5% (inactive) in assay [3], 12.1% (inactive) in assay [7] and 19.8% (inactive) in assay [8]. The inhibition of aggregation in assay [2] was -6.7% (inactive). In addition, the nuclei count in assay [2] stood at 90.9%; in assay [3] it was 120%. For the same molecule, the fluorescence slope in assay [4] was -0.414 (inactive). Also, the NADPH fluorescence slope in assay [5] is -2.4e-05 (inactive). Also, the slope in assay [6] is 0.0037 (inactive).

For the molecule `COc1cccc(-n2nc(C(=O)Nc3ccc4c(c3)OCO4)c3ccccc3c2=O)c1`, the cell count in assay [1] turned out to be 741. Also, the inhibition in assay [1] was 1.6% (inactive); in assay [3] it was -27% (inactive); in assay [7], 3.08% (inactive); in assay [8], -20.2% (inactive). Also, the inhibition of aggregation in assay [2] was -5.9% (inactive). The nuclei count was determined as 98.3% in assay [2] and 118% in assay [3]. In assay [4], the fluorescence slope was -0.601 (inactive). Besides, the NADPH fluorescence slope in assay [5] was -3.9e-05 (inactive). The slope in assay [6] was 0.0101 (inactive).

Consider `C=CCn1c(N)c(C(=O)NCCC2=CCCCC2)sc1=S`, for which, in assay [1], the cell count is 450. For the same molecule, the inhibition is 6.6% (inactive) in assay [1], 4% (inactive) in assay [3], 0.338% (inactive) in assay [7] and -64.6% (inactive) in assay [8]. In assay [2], the inhibition of aggregation is -12.8% (inactive). Besides, the results for the nuclei count in assay [2] and in assay [3] were 104% and 116%, respectively. In assay [4], the fluorescence slope was -0.626 (inactive). The NADPH fluorescence slope in assay [5] is -1.2e-05 (inactive). Besides, the slope in assay [6] was 0.00668 (inactive).

Turning to `COc1ccc(C(=O)N(CCN2CCOCC2)CC(=O)NC2CCCC2)cc1OC`, the cell count in assay [1] came out at 402. Further, the inhibition is 0.5% (inactive) in assay [1], -41.4% (inactive) in assay [3], -8.79% (inactive) in assay [7] and -6.82% (inactive) in assay [8]. For the same molecule, the inhibition of aggregation in assay [2] is -20.8% (inactive). Also, the nuclei count is 108% in assay [2] and 109% in assay [3]. In addition, the fluorescence slope in assay [4] is -0.597 (inactive). In assay [5], the NADPH fluorescence slope is -5.3e-05 (inactive). For the same molecule, the slope in assay [6] was 0.00354 (inactive).

In the case of `CCN(CC)S(=O)(=O)c1ccc2oc(SCc3ccc(F)cc3)nc2c1`, the cell count in assay [1] was 707. Further, the inhibition in assay [1] was -9.4% (inactive); in assay [3], -6.6% (inactive); in assay [7], 1.12% (inactive); in assay [8], -39.5% (inactive). Also, in assay [2], the inhibition of aggregation is 6.8% (inactive). Further, the nuclei count in assay [2] amounted to 104%; in assay [3], 110%. The fluorescence slope in assay [4] is -0.604 (inactive). Also, the NADPH fluorescence slope in assay [5] was -6.8e-05 (inactive). Moreover, in assay [6], the slope was 0.00777 (inactive).

As to `COCCN(C(=O)c1csnn1)C(C(=O)NC1CCCCC1)c1cccs1` (centres undefined), the cell count in assay [1] was found to be 370. Also, the inhibition in assay [1] was 5% (inactive); in assay [3], -52.1% (inactive); in assay [7], 10.7% (inactive); in assay [8], 23.1% (inactive). In addition, the inhibition of aggregation in assay [2] was -6.3% (inactive). Moreover, the nuclei count was found to be 107% in assay [2] and 95.8% in assay [3]. In addition, the fluorescence slope in assay [4] was -0.335 (inactive). Moreover, the NADPH fluorescence slope in assay [5] was 5.1e-05 (inactive). In assay [6], the slope is 0.00648 (inactive).

Turning to `CCOC(=O)Cc1cc(=O)n2[nH]c(C)c(-c3ccc(OC)cc3)c2n1`, the cell count in assay [1] amounted to 652. In addition, the inhibition in assay [1] is -0.3% (inactive); in assay [3], 0.6% (inactive); in assay [7], 14.2% (inactive); in assay [8], 22.5% (inactive). Also, the inhibition of aggregation in assay [2] is 19.2% (inactive). Moreover, the values for the nuclei count in assay [2] and in assay [3] were 94% and 102%, respectively. Also, the fluorescence slope in assay [4] was -0.301 (inactive). Besides, the NADPH fluorescence slope in assay [5] was 1.1e-05 (inactive). Also, in assay [6], the slope is 0.00404 (inactive).

For `Cc1ccc(NC(=O)C2CCCN2S(=O)(=O)c2cccc3cccnc23)cc1F` (centres undefined), the cell count in assay [1] was 577. The inhibition in assay [1] was -1.1% (inactive); in assay [3] it was -56.2% (inactive); in assay [7], 9.99% (inactive); in assay [8] it was 33.6% (inactive). For the same molecule, the inhibition of aggregation in assay [2] is 3.5% (inactive). The nuclei count was found to be 71.6% in assay [2] and 100% in assay [3]. For the same molecule, the fluorescence slope in assay [4] was -0.55 (inactive). Further, the NADPH fluorescence slope in assay [5] is -3.9e-05 (inactive). In addition, the slope in assay [6] was 0.00633 (inactive).

With `COc1ccc(C2C(C#N)=C(N)OC3=C2C(=O)CC(C)C3)c(OC)c1OC` (centres undefined), the cell count in assay [1] stood at 349. The inhibition is 15.6% (inactive) in assay [1], 11.3% (inactive) in assay [3], -3.81% (inactive) in assay [7] and 19.1% (inactive) in assay [8]. Besides, the inhibition of aggregation in assay [2] is 5.8% (inactive). Moreover, the nuclei count in assay [2] was found to be 123%; in assay [3] it was 102%. For the same molecule, the fluorescence slope in assay [4] is -0.479 (inactive). For the same molecule, the NADPH fluorescence slope in assay [5] was 2e-05 (inactive). Besides, in assay [6], the slope was 0.00381 (inactive).

Regarding `CCc1cc(=O)n2[nH]c(C)c(-c3ccccc3OC)c2n1`, the cell count in assay [1] came to 595. Besides, the inhibition was 2.8% (inactive) in assay [1], -38.4% (inactive) in assay [3], 4.14% (inactive) in assay [7] and 16.3% (inactive) in assay [8]. Besides, the inhibition of aggregation in assay [2] is 42.7% (inactive). In addition, the nuclei count in assay [2] came to 64.6%; in assay [3] it was 96.2%. Further, the fluorescence slope in assay [4] is -0.592 (inactive). Also, the NADPH fluorescence slope in assay [5] was -2.9e-05 (inactive). Moreover, the slope in assay [6] was 0.00657 (inactive).

For the molecule `Cn1c(=O)n(CCN2CCOCC2)c(=O)c2c1nc1n2CCN1c1ccccc1`, in assay [1], the cell count turned out to be 362. Moreover, the inhibition in assay [1] was 14% (inactive); in assay [3], -33.7% (inactive); in assay [7] it was -6.67% (inactive); in assay [8], 3.62% (inactive). Moreover, in assay [2], the inhibition of aggregation was 27.9% (inactive). The nuclei count worked out at 98.5% in assay [2] and 132% in assay [3]. Besides, the fluorescence slope in assay [4] was -0.564 (inactive). In addition, in assay [5], the NADPH fluorescence slope is 2.6e-05 (inactive). The slope in assay [6] is 0.00592 (inactive).

As to `CC(=O)C1=C(C)NC(SCSc2ccccc2)=C(C#N)C1c1cccnc1` (centres undefined), the cell count in assay [1] was 472. The inhibition is -0.5% (inactive) in assay [1], -33% (inactive) in assay [3], 1.86% (inactive) in assay [7] and 0.63% (inactive) in assay [8]. The inhibition of aggregation in assay [2] is -6.8% (inactive). For the same molecule, the values for the nuclei count in assay [2] and in assay [3] were 87.9% and 121%, respectively. The fluorescence slope in assay [4] is -0.475 (inactive). Moreover, the NADPH fluorescence slope in assay [5] was -3e-05 (inactive). The slope in assay [6] was 0.00661 (inactive).

As to `Cc1nc2scc(-c3cccs3)c2c(=O)n1-n1cccc1`, the cell count in assay [1] is 506. Also, the inhibition in assay [1] is 10.6% (inactive); in assay [3], -398% (inactive); in assay [7] it was 4.56% (inactive); in assay [8] it was 18.4% (inactive). Also, in assay [2], the inhibition of aggregation was 10.9% (inactive). Also, the figures for the nuclei count in assay [2] and in assay [3] were 102% and 140%, respectively. Moreover, in assay [4], the fluorescence slope was -0.333 (inactive). The NADPH fluorescence slope in assay [5] was 1.9e-05 (inactive). The slope in assay [6] is 0.00572 (inactive).
